TRPM1 prom inh: MITF TRPM1 promoter inhibition in SK-MEL-5 cells; inhibition, % at 12.5 µM; AID 488899; 0.83% of 330,000 active; SK-MEL-5 TRPM1 promoter luciferase, 24 h;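 active = mean inhibition across replicates of 60% or more, whatever share of single replicates reaches that level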
Peg3 prom inh: reduces Peg3 promoter-driven luciferase expression in HeLa; HeLa PEG-Prom luciferase reporter, luminescence, overnight; inhibition, % at 20 µM; 1.7% of 360,000 active;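 active = inhibition of at least 50% at 20 µM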
TROY NFkB inh: TROY signaling inhibition; Q293 LMP1-TROYcd NF-kB luciferase reporter, 4 h; inhibition, % at 10 µM; 0.98% of 360,000 active; AID 1347056;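 active = compounds whose plate-normalised and pattern-corrected inhibition of the luciferase reporter signal at the single screening dose is 50% or more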
Shn3 3UTR inh: inhibitors of Schnurri-3 3'UTR reporter in osteoblasts; Clone20 osteoblast Shn3 3'UTR firefly luciferase, 24 h; inhibition, % at 12.5 µM; 0.52% of 360,000 active; AID 588674;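 active = mean inhibition of at least 75% with every replicate also reaching 75%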;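 also: 0% = median of neutral control wells and 100% = pilot-screen positive control compound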
LMP1 NFkB inh: inhibitors of Epstein-Barr LMP1-induced NF-kappaB reporter; LMP1-induced NF-kappaB luciferase reporter cells, luminescence; inhibition, % at 12.5 µM; 0.69% of 350,000 active; AID 504558; in the data active = inhibition above about 41%;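 also: 0% = neutral control wells and 100% = reference inhibitor control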
TWEAK Fn14 block: TWEAK-Fn14 signaling inhibition; 2% of 360,000 active; TWEAK-stimulated Fn14 reporter cells, luciferase luminescence, 8 h; inhibition, % at 10 µM; in the data active = inhibition above about 50%
* = called active by the depositor. Only some compounds are listed: those with a hit (about 4.1% of all), similar ones and a draw of the others.

O=C(Nc1ccc(-c2nc3ccccc3o2)c(O)c1)c1cc(-n2cnnc2)ccc1Cl was read as TRPM1 prom inh 35, Peg3 prom inh -30, TROY NFkB inh 38, Shn3 3UTR inh 35, LMP1 NFkB inh -18 and TWEAK Fn14 block 66*.
Screening c1ccc(CNc2nc(Oc3ccncc3)c3sccc3n2)cc1 returned Peg3 prom inh -13, TROY NFkB inh -10, Shn3 3UTR inh -2 and TWEAK Fn14 block 99*.
Screening O=C(CCCN1C(=O)S/C(=C\c2ccccc2)C1=O)NNC(=O)c1ccccc1O returned TRPM1 prom inh 71*, Peg3 prom inh 18, TROY NFkB inh 24, Shn3 3UTR inh 28, LMP1 NFkB inh inconclusive and TWEAK Fn14 block 35.
For CCC1CCCCN1CCCNC(=O)C1CCN(S(=O)(=O)N2CCC3(CC2)OCCO3)CC1 (stereo unspecified) the results were TRPM1 prom inh 7, Peg3 prom inh 2, TROY NFkB inh -12, Shn3 3UTR inh 2, LMP1 NFkB inh -1 and TWEAK Fn14 block 20.
For Cc1ccc(NC(=O)C2C3C=CC4(O3)C2C(=O)N(CCCN2CCCC(C)C2)C4C(=O)NC2CCCCC2)cc1 (stereo unspecified) the results were TRPM1 prom inh -1, Peg3 prom inh -8, TROY NFkB inh -2, Shn3 3UTR inh -2, LMP1 NFkB inh -5 and TWEAK Fn14 block 5.
For CN1CCc2c(sc3nc(SCC(N)=O)n(-c4ccccc4)c(=O)c23)C1 the results were TRPM1 prom inh 0, Peg3 prom inh -13, Shn3 3UTR inh 7, LMP1 NFkB inh -4 and TWEAK Fn14 block 57*.
For CCOC(=O)N1CCN(c2ccc(S(=O)(=O)N(Cc3ccccc3)Cc3ccccc3)cn2)CC1 the results were TRPM1 prom inh 18, Peg3 prom inh -19, TROY NFkB inh 62*, Shn3 3UTR inh 83, LMP1 NFkB inh 23 and TWEAK Fn14 block 42.
For CC(C)(C)C(=O)OCc1nc(-c2ccc(C(F)(F)F)cc2)cs1 the results were TRPM1 prom inh -23, Peg3 prom inh -52, TROY NFkB inh 73*, Shn3 3UTR inh 11, LMP1 NFkB inh -6 and TWEAK Fn14 block -24.
For Cc1nc(SCC(=O)N2CCN(c3ccccc3)CC2)c2oc3ccccc3c2n1 the results were TRPM1 prom inh 9, Peg3 prom inh 56*, TROY NFkB inh 24, Shn3 3UTR inh 24, LMP1 NFkB inh 1 and TWEAK Fn14 block 52*.
`CC(C)C(CCNCc1ccccn1)c1ccc(Cl)cc1` (stereo unspecified) gave TRPM1 prom inh 3, Peg3 prom inh -5, TROY NFkB inh 0, Shn3 3UTR inh 15, LMP1 NFkB inh -1 and TWEAK Fn14 block 3.
`Cn1ccc2c(-c3cccc(C=O)c3)cc3c(c21)C1CCC3C1` (stereo unspecified) gave Peg3 prom inh 20, TROY NFkB inh 65*, Shn3 3UTR inh 8 and TWEAK Fn14 block 48.
For CCOC(=O)c1c(C)n(C)c2ccc(O)c(CN3CCC(C)CC3)c12 the results were TRPM1 prom inh 9, Peg3 prom inh -14, TROY NFkB inh 1, Shn3 3UTR inh 30, LMP1 NFkB inh 8 and TWEAK Fn14 block -44.
For CN(C(=O)CSc1nc2ccccc2c(=O)n1C)C1CCS(=O)(=O)C1 (stereo unspecified) the results were TRPM1 prom inh 2, Peg3 prom inh 16, TROY NFkB inh 1, Shn3 3UTR inh 71, LMP1 NFkB inh -16 and TWEAK Fn14 block 19.
Screening COc1ccc(C)cc1NS(=O)(=O)c1ccc(NC(=O)CN(c2cc([N+](=O)[O-])ccc2C)S(C)(=O)=O)cc1 returned TRPM1 prom inh 10, Peg3 prom inh 64*, TROY NFkB inh 17, Shn3 3UTR inh 56, LMP1 NFkB inh -94 and TWEAK Fn14 block 23.
For Cc1c(/C(O)=C2/C(=O)C(=O)N(Cc3cccnc3)C2c2cccs2)cnn1-c1ccccc1 (stereo unspecified) the results were TRPM1 prom inh -52, Peg3 prom inh -251, TROY NFkB inh 85*, Shn3 3UTR inh -7, LMP1 NFkB inh 25 and TWEAK Fn14 block 83*.
For CCN1C(=O)C(=O)c2cc(C)ccc21 the results were TRPM1 prom inh 0, Peg3 prom inh 11, TROY NFkB inh 10, Shn3 3UTR inh 0, LMP1 NFkB inh -2 and TWEAK Fn14 block 5.
For COC(=O)C1=C(C)N(Cc2ccccc2)C(=NCc2cc(OC)c(OC)c(OC)c2)N[C@H]1c1cccc(F)c1 the results were TRPM1 prom inh -7, Peg3 prom inh -10, TROY NFkB inh -2, Shn3 3UTR inh 15, LMP1 NFkB inh 4 and TWEAK Fn14 block -15.
COc1ccc(NC(=O)C2(C)CCN2CCc2ccccc2)cc1OC (stereo unspecified) was read as Peg3 prom inh 23, TROY NFkB inh -9, Shn3 3UTR inh -6 and TWEAK Fn14 block -22.
For CC(=O)Nc1cccc(NC(=O)C2CC(=O)N(c3ccc(C)cc3)C2)c1 (stereo unspecified) the results were TRPM1 prom inh 8, Peg3 prom inh 7, TROY NFkB inh 5, Shn3 3UTR inh -2, LMP1 NFkB inh 1 and TWEAK Fn14 block 0.
O=C(Nc1ccc2c(c1)OCCO2)C(c1cc2ccccc2o1)N1CCN(c2ccc(F)cc2)CC1 (stereo unspecified) was read as Peg3 prom inh -31, TROY NFkB inh 85*, Shn3 3UTR inh 10 and TWEAK Fn14 block 85*.
CCN(CC)c1ccc(/C=C2/C(=O)ON=C2C)cc1 was read as TRPM1 prom inh 9, Peg3 prom inh 10, TROY NFkB inh -71, Shn3 3UTR inh 20, LMP1 NFkB inh 14 and TWEAK Fn14 block -6.
Screening COc1ccc2c(C(=O)CCl)c[nH]c2c1 returned TRPM1 prom inh 75*, Peg3 prom inh 48, TROY NFkB inh 4, Shn3 3UTR inh 13, LMP1 NFkB inh -5 and TWEAK Fn14 block 53*.
Screening O=C1CSC(c2c(F)cccc2Cl)N1c1cccc(F)c1 (stereo unspecified) returned TRPM1 prom inh 3, Peg3 prom inh 21, TROY NFkB inh 9, Shn3 3UTR inh 15, LMP1 NFkB inh -4 and TWEAK Fn14 block -9.
`CC(C)OC(=O)C(C(=O)C(F)(F)F)c1cc(NS(=O)(=O)c2ccc3ccccc3c2)c2ccccc2c1O` (stereo unspecified) gave TRPM1 prom inh 13, Peg3 prom inh 35, TROY NFkB inh 68*, Shn3 3UTR inh 4, LMP1 NFkB inh 1 and TWEAK Fn14 block 62*.
`COc1cc(OC)c(N(C)S(=O)(=O)c2cccc(C(=O)Nc3nccs3)c2)cc1Cl` gave TRPM1 prom inh 1, Peg3 prom inh 51*, TROY NFkB inh 39, Shn3 3UTR inh 31, LMP1 NFkB inh -10 and TWEAK Fn14 block 31.
CCOCCn1ccc2c(OCC(=O)Nc3cc(OC)ccc3OC)cccc2c1=O was read as TRPM1 prom inh 2, Peg3 prom inh 46, TROY NFkB inh 14, Shn3 3UTR inh 9, LMP1 NFkB inh 5 and TWEAK Fn14 block 21.
`O=C(Nc1cc(S(=O)(=O)N2CCCCC2)ccc1Cl)c1ccccc1NS(=O)(=O)c1ccc(F)cc1` gave TRPM1 prom inh 15, Peg3 prom inh 53*, TROY NFkB inh 52*, Shn3 3UTR inh 71, LMP1 NFkB inh 28 and TWEAK Fn14 block 65*.
